# Compound activity (PubChem)
# Most compounds without a hit are left out; they make up all but 2.5% or so of the library.
# PK Bst: Pyruvate Kinase | actives 1.2% (n = 51,000) | AID 361, 2006 | Potency, µM | purified pyruvate kinase, luminescence ATP production; ribose 5-phosphate activator present at AC10; in the data active = potency below about 11 µM; inconclusive = mostly about 12 µM to 25 µM;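 the screen sought inhibitors and activators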
# FLuc inh: qHTS Assay for Inhibitors of Firefly Luciferase; actives 2.2% (n = 72,000); purified firefly luciferase, luminescence, 8 min; Potency, µM (titrated, usually from 57.1 µM), most hits filed as inhibitors; Luciferin 4-monooxygenase (Photinus pyralis), P08659; active = well fitted inhibition curve with a large enough effect; inconclusive = small, poorly fitted or top-dose-only effect; note: nearly all actives have a fitted effect of over 40% in size
# Target sequence (P08659 whole entry, looked up): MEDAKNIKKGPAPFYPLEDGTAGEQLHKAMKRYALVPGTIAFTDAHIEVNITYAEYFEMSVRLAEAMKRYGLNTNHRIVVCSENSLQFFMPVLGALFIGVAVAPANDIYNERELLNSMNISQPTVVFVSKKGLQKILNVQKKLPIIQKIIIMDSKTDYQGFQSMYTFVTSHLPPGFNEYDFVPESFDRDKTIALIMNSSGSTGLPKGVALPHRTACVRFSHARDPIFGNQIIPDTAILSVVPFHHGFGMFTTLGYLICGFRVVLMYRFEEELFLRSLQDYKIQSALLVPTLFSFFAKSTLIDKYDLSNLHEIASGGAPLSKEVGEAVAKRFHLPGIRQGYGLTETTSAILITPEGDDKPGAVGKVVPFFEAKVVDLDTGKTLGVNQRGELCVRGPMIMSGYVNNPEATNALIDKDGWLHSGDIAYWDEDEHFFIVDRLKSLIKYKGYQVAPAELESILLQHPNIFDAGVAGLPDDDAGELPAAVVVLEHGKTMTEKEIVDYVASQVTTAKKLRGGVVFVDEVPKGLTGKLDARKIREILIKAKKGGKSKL
#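 qHTS concentration-response profiling: light output of P. pyralis luciferase with luciferin and 10 uM ATP, imidazole buffer pH 7.2. Read by luminescence after 8-min room-temperature incubation.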
# A number is an active result; . = inactive; ? = inconclusive; / = no result shown; ! = not confirmed by another sample; [ ] = remark or other dose.
SMILES,PK Bst,FLuc inh
Cc1ccc(CN2C(=O)CCC2C(=O)NCCCN2CCCC(C)C2)cc1 (centres undefined),.,.
C=C[C@H](N)CCC(=O)O,/,.
O=C(Oc1cccnc1)c1ccco1,.,.
Cc1cc(NC(=O)c2ccco2)ncc1NC(=O)CCc1ccccc1,.,.
COn1c(=S)[nH]c2ccccc2c1=O,.,.
Cn1cc[nH]c1=S,/,.
N#C/C(=N\O)c1nc(-c2ccccc2)cs1,.,.
Cc1ccc2nc(-c3ccc4c(c3)OCCO4)cc(C(=O)O)c2c1,?,13µM
O=C(Nc1sc2c(c1C(=O)O)CCCCC2)c1ccco1,/,20µM
Cc1ccc(-c2nnc(SCc3ccccc3F)o2)cc1,.,20µM
O=C(O)c1cc(-c2cccs2)nc2cc3c(cc12)OCCO3,/,16µM
CCN(CC)C(=O)Cn1cnc2ccccc2c1=O,.,.
Cc1cc(NC(=O)c2cccc(F)c2)ncc1NC(=O)c1ccco1,/,16µM
c1csc(CNc2cc(-c3ccoc3)ncn2)c1,/,.[2.29 µM]
CCOC(=O)c1ccccc1NC(=O)CN(c1ccccc1OC)S(C)(=O)=O,/,.
Cc1occc1C(=O)Nc1sc2c(c1C(N)=O)CCCCC2,.,13µM
Cn1c(=O)c2c(nc(CN3CCc4ccccc4C3)n2Cc2ccccc2F)n(C)c1=O,.,.
CC(=O)Nc1cccc(NC(=O)c2cc(C)on2)c1,.,.
COc1ccc(-c2nnc(SCc3ccccc3F)o2)cc1OC,.,.
CCCN(CCC)S(=O)(=O)c1cc(Br)cc2c1N(C(=O)CC)CC2,.,.
CCC(C)NC(=O)CCS(=O)(=O)c1ccc2c(c1)n(C)c(=O)c(=O)n2C (centres undefined),/,.
Clc1ccc(N2CCN(c3ncnc4c3oc3ccccc34)CC2)cc1,.,.
COc1ccc(OC)c(C2C=C(c3ccc(C)c(C)c3)Nc3nnnn32)c1 (centres undefined),.,.
c1ccc(CCc2nc(-c3cccnc3)no2)cc1,.,.
Cc1cc2n(n1)C(c1ccc(N(C)C)cc1)Nc1ccccc1-2 (centres undefined),?,25µM
SMILES,PK Bst,FLuc inh
O=C(COc1ccccc1O)c1cccs1,.,.
Cc1ccc(-n2nnnc2SCC(=O)c2cc(C)n(-c3cc(C)on3)c2C)cc1,.,.
CCCc1cc(C(N)=O)c(NC(=O)c2cc(C)on2)s1,.,.
Cn1c(NCc2ccccc2O)nc2ccccc21,.,.
CC(=O)C1=C(O)C(=O)N(c2ccc(Br)cn2)C1c1ccccc1F (centres undefined),.,.
O=C(c1cn(-c2ccccc2)nc1-c1cccs1)N1CCN(c2ccccn2)CC1,.,25µM
COC(=O)c1c(NC(=O)c2ccoc2C)sc2c1CCC2,.,.
Cn1c(CNC(=O)c2ccco2)nnc1SCC(=O)N1c2ccccc2Sc2ccccc21,.,.
Cc1nc(N)sc1-c1csc(Nc2ccc(Cl)cn2)n1,.,.
CCCCN(CCCC)CCCNC(=O)CC1Oc2ccc(C)cc2NC1=O (centres undefined),.,.
Cc1nc(Nc2ccc3c(c2)OCCO3)c2oc3ccccc3c2n1,4.3,.
O=C(Cn1cnc2ccccc2c1=O)c1ccc2c(c1)OCCO2,/,13µM
O=C(Nc1ccc(NC(=O)c2ccco2)nc1)c1cccnc1,/,25µM
Cc1ccc(OCc2nnc(SCC(=O)C(C)(C)C)n2Cc2ccco2)cc1,.,.
Cc1oc(/N=C/c2ccc(Cl)cc2)c(C#N)c1C,/,.
Cc1cc2n(n1)C(c1ccccc1)Nc1ccccc1-2 (centres undefined),/,.
Cc1cc2nnc(SCc3ccccc3)n2c(N)n1,.,.
COc1ccc(C(=O)NCC(=O)NC2=NCCS2)cc1,/,.
COc1ccc(-c2nnc(N(C)C(=O)c3cccnc3)s2)cc1,/,6.3µM
COC(=O)c1c(-c2ccc(F)cc2)csc1NC(=O)c1ccco1,/,13µM
COc1nc(Nc2nc3ccccc3c(=O)[nH]2)nc2ccc(C)cc12,/,.
CSC1=NCCN1C(=O)c1ccc(S(=O)(=O)N(C)C)cc1,/,.
O=C(NCc1ccco1)c1cc2nc(-c3cccs3)cc(C(F)(F)F)n2n1,/,.
Cc1occc1-c1nnc(SCc2cc(=O)n3cc(Br)ccc3n2)n1C,.,.
NC(=O)c1cnn2c(C(F)(F)F)cc(-c3ccccc3)nc12,11,.
SMILES,PK Bst,FLuc inh
OCc1cc([C@@H](O)CNCCCCCCOCCCCc2ccccc2)ccc1O,/,16µM!
Brc1ccccc1-c1nnc(-c2cccnc2)o1,.,?
COc1cc(NC(=O)c2cc3c(C)nc4ccccc4c3o2)cc(OC)c1OC,/,.
Cc1ccc(-c2nnc(N(C)C(=O)c3cccnc3)s2)cn1,.,.
Cc1csc(NC(=O)c2cc3c(s2)CCC3)n1,?,2.5µM
O=C(COC(=O)C1CC(=O)N(c2ccccc2)C1)c1ccccc1 (centres undefined),/,.
c1c2c(cc3sc(N4CCOCC4)nc13)OCCO2,4.4,1.6µM
COc1ccc(S(=O)(=O)N2CCCC(C(=O)Nc3ccc(OC)c(OC)c3)C2)cc1 (centres undefined),.,.
CC(=O)Nc1ccc2nc(-c3cccs3)[nH]c2c1,/,16µM
N#Cc1cc2c(nc1SCC(=O)N1CCCCC1)CCCC2,/,.
CCN(CC)CCOC(=O)[C@@H](c1ccccc1)C1CCCCC1,/,.
O=C(Cc1cc(=O)[nH]c(=O)[nH]1)N1CCC(Cc2ccccc2)CC1,/,10µM
CCOc1ccc(Nc2cc(C)nc(N3CCOCC3)n2)cc1,1.4,.
CCOC(=O)C1=C(NC#N)OC(C)=C(C)C1c1ccc(O)cc1 (centres undefined),.,.
COc1ccc(OC)c(CN2CCN(C(=O)c3cccs3)CC2)c1,.,.
Cc1nc(Nc2nc(-c3ccccc3)cc(=O)[nH]2)nc2ccccc12,5.1,10µM
O=C(/C=C\Nc1ccccn1)c1ccc(Cl)cc1,/,1.3µM
CC(C)CNS(=O)(=O)c1ccc(CCC(=O)Nc2ccc3c(c2)OCO3)cc1,.,.
O=C(NCc1ccco1)c1c(O)c2cccc3c2n(c1=O)CCC3,.,.
Clc1ccc(Nc2nc(NCCN3CCOCC3)nc(N3CCOCC3)n2)cc1,/,.
O=C1C(=O)c2ccccc2C(O)=C1C1CCC(c2ccc(Cl)cc2)CC1 (centres undefined),/,.
Cc1ccc(Nc2nc(N3CCOCC3)nc(N3CCOCC3)n2)cc1,/,.
O=C(CN1CCN(c2ccccn2)CC1)Nc1ccc(Cl)c(C(F)(F)F)c1,.,.
CC[N+](CC)(CC)CC(=O)Nc1c(C)cccc1C,/,.
Cn1c(NCc2ccccc2Cl)nc2ccccc21,/,13µM
SMILES,PK Bst,FLuc inh
Cc1cc(C)nc(NS(=O)(=O)c2ccc(-n3cccc3)cc2)n1,.,.
C=CCn1c(SCC(=O)Nc2sc(C)c(C)c2C(=O)OCC)nnc1-c1sc(N)nc1C,.,.
O=C(Oc1ccc(-c2cnc3ccccc3n2)cc1)c1ccco1,/,5µM
Cc1nn(C)c(C)c1S(=O)(=O)N1CCCC(C(=O)NC2CCCCC2)C1 (centres undefined),.,.
CCOC(=O)c1c(NC(=O)c2ccco2)sc2c1CCCCC2,/,.
O=C(Nc1cccc(-c2cnc3ccccc3n2)c1)c1ccco1,?,.
CCCN=Cc1sc2ccc(OCC)cc2c1O,/,16µM
CCOc1ccc(NC(=O)c2nccnc2CO)cc1,?,16µM
O=C(Nc1ccc2c(c1)OCO2)c1noc2c1CCCCC2,?,7.9µM
O=S(=O)(Nc1ccc2nc(-c3ccc(Br)o3)[nH]c2c1)c1ccccc1,.,.
Cc1ccc(/C=c2\sc3nc(-c4cccnc4)nn3c2=O)cc1,/,7.9µM
CS(=O)(=O)NCCSCc1ccco1,/,.
